Shown are actives, neighbours in structure and some others; about 4.8% of the full set was active somewhere.
ERK AVP block – blocks ERK signaling stimulated by vasopressin. HEK293-V1b, vasopressin-stimulated pERK AlphaScreen. Potency, µM (highest dose often 57.5 µM), without a hit: at the highest dose activity, negative = inhibition, usual class: inhibitors. 72,000 compounds, 0.99% hits; note: % is set by controls: 0 for no effect and ±100 for the full control effect; nearly all actives have a fitted effect of over 55% in size
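qHTS, compounds titrated on V1b-expressing HEK293 cells. Preincubation 30 min at 37C, vasopressin 25 nM for 5 min, lysis 10 min, bead incubation 5 hr at room temperature.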
ALOX15 inhib – inhibitors of human 15-lipoxygenase (ALOX15) | P16050 | purified 15hLO-1, xylenol orange hydroperoxide absorbance | Potency, µM (doses to about 57.1 µM), for the others: top-dose activity change, negative = inhibition, hits mostly inhibitors | 74,000 compounds, 1.4% hits | AID 887; note: % is set by controls: 0 for no effect and ±100 for the full control effect; nearly all actives have a fitted effect of over 55% in size
Target sequence (P16050 whole entry, looked up): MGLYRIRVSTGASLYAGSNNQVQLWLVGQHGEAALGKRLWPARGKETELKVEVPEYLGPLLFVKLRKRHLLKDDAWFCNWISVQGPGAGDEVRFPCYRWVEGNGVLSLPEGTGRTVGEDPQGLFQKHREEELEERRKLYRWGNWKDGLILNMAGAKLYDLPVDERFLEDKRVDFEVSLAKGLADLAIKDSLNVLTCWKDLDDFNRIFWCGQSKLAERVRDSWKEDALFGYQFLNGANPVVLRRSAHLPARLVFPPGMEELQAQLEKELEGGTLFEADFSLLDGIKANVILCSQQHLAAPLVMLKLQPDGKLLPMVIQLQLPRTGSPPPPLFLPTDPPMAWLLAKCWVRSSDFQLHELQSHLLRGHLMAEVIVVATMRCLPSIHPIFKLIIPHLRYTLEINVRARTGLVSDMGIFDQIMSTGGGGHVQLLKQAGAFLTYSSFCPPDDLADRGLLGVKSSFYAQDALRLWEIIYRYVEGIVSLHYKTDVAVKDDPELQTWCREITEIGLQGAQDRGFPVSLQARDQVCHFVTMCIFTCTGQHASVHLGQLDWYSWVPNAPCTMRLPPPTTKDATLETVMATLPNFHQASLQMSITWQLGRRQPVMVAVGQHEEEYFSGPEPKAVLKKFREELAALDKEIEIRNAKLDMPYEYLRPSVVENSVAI
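Hydroperoxide formed from arachidonic acid (50 uM) by purified human 15hLO-1 (40 nM) oxidizes ferrous iron, and the ferric-xylenol orange complex is read at 573 versus 405 nm. Compounds were preincubated 15 min; reaction ran 6 min at room temperature.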
Caspase-7 inhib – blocks human caspase-7 allosterically or competitively; P55210; recombinant caspase-7, Ac-DEVD-AFC fluorescence rate; Potency, µM (doses to about 57.5 µM), for the others: at the top dose activity change, negative = inhibition, hits mostly inhibitors; 75,000 compounds, 0.02% hits; active = well fitted inhibition curve with a large enough effect in the main read-out, with a control signal flat, not every such curve was filed as active; inconclusive = small, poorly fitted or top-dose-only effect, or a change in a side signal; note: % of control where 0% means no effect
TSHR ag – TSH receptor (human) agonism; HEK293-CNG-TSHR cells (CNG channel as cAMP sensor), membrane potential dye, cAMP; Potency, µM (highest dose often 57.1 µM), without a hit: at the top dose activation, usual class: activators; 73,000 compounds, 0.48% hits; AID 926; active = well fitted activation curve with a large enough effect in the main read-out, with a control signal flat, not every such curve was filed as active; inconclusive = small, poorly fitted or top-dose-only effect, or a change in a side signal; inactive = no such curve, though single readings can be large or run the other way; % of control where 0% means no effect;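 note: the control signal comes from parental cells without the receptor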
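HEK 293 cells stably expressing TSHR and a cAMP-gated CNG channel; parental CNG-only cells as counterscreen. Cells preloaded 60 min with membrane potential dye plus 100 uM RO 20-1724, then compound 30 min; fluorescence read at 590 nm.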
Casp1 inh – allosteric or competitive inhibitors of human caspase-1; Potency, µM (doses to about 57.5 µM), for inactives: top-dose activity change, negative = inhibition, hits mostly inhibitors; AID 900; Caspase-1 enzyme, Ac-WEHD-AFC fluorogenic rate; 75,000 compounds, 0.03% hits;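 note: plate controls were vehicle for no effect and no substrate for full effect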
HEK293 cAMP cs – parental HEK293 cAMP activation (counter-screen); AID 938; 73,000 compounds, 2.5% hits; Potency, µM (titrated, usually from 57.1 µM), for inactives: at the top dose activation, hits mostly activators; parental HEK293 CNG cAMP sensor, membrane potential fluorescence; note: % of control where 0% means no effect; nearly all actives have a fitted effect of over 55% in size
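Counterscreen for endogenous-receptor signalling: CNG-channel HEK 293 cells report cAMP rise by membrane depolarization. After 60 min dye equilibration with 100 uM RO 20-1724, compounds incubated 30 min before bottom-read fluorescence at 590 nm.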
The depositor's hits bear a star; ? = inconclusive; / = not tested or not shown; [ ] = remark or other dose. Unless noted, calls come from the whole dose curve; as a rule, active = well fitted curve in the direction sought with a large enough effect; inconclusive = small, poorly fitted or top-dose-only effect, or another doubt; inactive = no such curve, though single readings can be large; an effect the other way counts as inactive or inconclusive. Potency is the fitted concentration of half-maximal effect.

SMILES	ERK AVP block	ALOX15 inhib	Caspase-7 inhib	TSHR ag	Casp1 inh	HEK293 cAMP cs
CN(C)c1ncc2nc(-c3ccc(Cl)cc3)c(=O)n(CCC#N)c2n1	11.1%	9.8%	?	-0.9%	/	-26.7%
CCN1C(=O)[C@H]2[C@H]3[C@H](O)[C@H](O)C/C(=N/OCC[C@H]4C=C[C@H](OC(C)=O)[C@@H](COC(C)=O)O4)[C@@H]3CC[C@@H]2C1=O	3.7%[11.5 µM]	4.7%[11.4 µM]	0.7%[11.5 µM]	-1.5%[11.4 µM]	-3.4%[11.5 µM]	4.7%[11.4 µM]
CCOC(=O)CSc1nnc(-c2ccco2)n1-c1ccccc1	2.6%	1.4%	-2.0%	6.2%	1.1%	29.0%
CCN(CC)c1ccc(-n2c(C)c(C(C)=O)c(C(C)=O)c2C)cc1	-29.8%	-9.7%	-1.1%	?	1.3%	15.8µM*
Cc1cc(C(=O)CSCCCn2c(=O)[nH]c3ccccc32)c(C)n1C	-29.8%	31.6µM*	-0.7%	-1.7%	-2.5%	15.6%
CCOc1ccc2[nH]c(=O)c(C(c3nnnn3Cc3ccco3)N3CCCC(C)C3)cc2c1 (stereo not given)	12.5%	?	-15.7%	?	-9.2%	7.94µM*
COc1ccc(-c2noc(CSc3nc(N)c(-c4ccccc4)c(=O)[nH]3)n2)cc1	12.6µM*	-26.1%	-3.6%	/	-1.2%	14.4%
COc1ccc(-n2c(=O)c(C)nc3cnc(N(C)C)nc32)cc1	-1.2%	9.8%	?	/	/	22.2%
O=C(N1CCCCC1)C1(c2ccccc2)CCOCC1	16.7%	-5.9%	-1.8%	?	-2.8%	15.8µM*
Cc1sc2c(c1C)c(=O)n(-c1ccccc1)c1nnc(C)n21	/	3.16µM*	0.4%	-9.4%	-2.4%	1.3%
CC1=CCc2c(cc3oc(C)cc(=O)c3c2O)OC1	7.4%	20µM*	-21.0%	/	-11.3%	/
COc1ccc(CNc2nc(-c3ccc(C(=O)N(C)C)cc3)nc3ccccc23)c(OC)c1	-0.1%	?	-4.2%	25.1µM*	-2.6%	22.2%
CCCCCc1c(C)nc(Nc2nc(C)c3cc(OC)ccc3n2)[nH]c1=O	-8.5%	9.7%	-0.1%	?	2.0%	10µM*
Cc1noc(C)c1-c1nc(NCCN2CCOCC2)c2ccccc2n1	-15.8%	?	-2.1%	3.1%	-4.0%	2.9%
CCOC(=O)c1[nH]c2c(c1C)C(=O)CC(c1ccco1)C2 (stereo not given)	-27.4%	?	-12.0%	?	-1.3%	31.6µM*
Cc1ccc(C2CC(=O)N3CN(c4ccc(Br)cc4)CSC3=C2C#N)o1 (stereo not given)	-15.8%	2.51µM*	?	3.0%	?	7.6%
CCCn1c(C)nc2c(N(CCN(CC)CC)CCN(CC)CC)nc(C)nc21	0.2%	5.4%	-0.5%	?	0.3%	?
C=CCn1c(SCC(=O)NCc2cccs2)nnc1C1CCCCC1	15.9%	-0.6%	-3.0%	-1.6%[11.4 µM]	1.7%	28.8%
CO[C@@H]1CC[C@@]2(C)[C@@H](CC[C@@]3(C)[C@H]2CC=C2[C@H]4CC(C)(C)[C@H](O)[C@@H](OC(C)=O)[C@]4(CO)[C@H](O)C[C@]23C)[C@@]1(C)CO (tested in a mixture with another compound)	?	3.3%[25.6 µM]	0.2%[25.7 µM]	15.8µM*	-2.0%[25.7 µM]	1.9%[25.6 µM]
COc1ccc(COC2OC[C@]3(C)[C@H]4C5=C(CN3C(=O)OC(C)(C)C)[C@H](C)C(CO)C(CO)C5CC[C@@H]24)cc1 (stereo not given in full)	10.3%	/	-2.2%	-4.1%	-2.1%	-2.9%
O=C(c1cccc(Cl)c1)N1CCN(Cc2ccccc2F)CC1	-8.6%	-6.6%	-0.6%	-0.8%	-1.5%	13.7%
Cc1cc(C)n(-c2nc3ccccc3c(=O)n2OCC(=O)Nc2c(C)cccc2C)n1	?	3.0%	-0.3%	12.6µM*	-12.5%	26.6%
O=C(Cc1cccs1)NCc1ccco1	-15.5%	3.1%	-0.9%	20.9%	1.4%	18.1%
COc1ccccc1-c1cc(C(F)(F)F)nc(N2CCOCC2)n1	2.9%	?	-0.8%	?	0.5%	20µM*
O=C(c1cccc(F)c1)N1CCC2(CCCN(c3ccccn3)C2)CC1	-19.7%	10.0%	0.4%	?	-1.5%	?
SMILES	ERK AVP block	ALOX15 inhib	Caspase-7 inhib	TSHR ag	Casp1 inh	HEK293 cAMP cs
CSCSC1=C(C#N)C(c2ccccc2Cl)C(C(C)=O)=C(C)N1 (stereo not given)	6.5%	25.1µM*	?	/	/	15.5%
O=C(CN1CCN(Cc2ccccc2)C1=O)NCc1ccc(Cl)cc1	0.9%	3.3%	0.0%	-0.1%	1.2%	5.1%
COCCn1c(=O)c(-c2ccc(OC)cc2)nc2cnc(N3CCOCC3)nc21	13.0%	-5.8%	?	/	/	14.6%
S=C(c1ccc(-c2ccccc2Cl)o1)N1CCOCC1	25.1µM*	?	-2.2%	/	-2.6%	20.9%
CC(=O)OC1CCC2(C)C3CC(=O)C4(C)C(CC5OC6(CCC(C)CO6)C(C)C54)C3CC[C@H]2C1 (stereo not given in full)	-4.4%	6.9%	1.4%	/	0.4%	/
Nc1ccccc1[N+](=O)[O-]	-11.9%	-0.4%	-0.4%	0.7%	1.4%	20.7%
COc1ccc(NC(=O)c2cnc3sccn3c2=O)cc1OC	/	3.4%	1.6%	?	1.2%	?
COc1ccc(OC)c(C(c2nnnn2CCC(C)C)N2CCN(C(=O)c3ccco3)CC2)c1 (stereo not given)	21.2%	-9.3%	-3.4%	?	-0.6%	15.8µM*
COc1cccc(C2CC(=O)N3CN(c4ccccc4F)CSC3=C2C#N)c1 (stereo not given)	-17.4%	?	-2.1%	-2.0%	-0.1%	18.7%
COc1ccccc1NC(=O)N(Cc1ccco1)Cc1cc2cc(C)cc(C)c2[nH]c1=O	-20.9%	10µM*	-8.0%	/	-7.6%	22.3%
O=C(NC1CCCCC1)NC1CCN(S(=O)(=O)Cc2ccccc2)CC1	25.7%	2.4%	1.1%	-18.0%	-0.3%	9.1%
O=C(Cn1ncn2c(cc3ccccc32)c1=O)NCc1ccco1	41.5%	?	-6.8%	?	-6.1%	?
CCCCn1c(SCC(=O)c2ccccc2)nc2c1c(=O)[nH]c(=O)n2C	-18.1%	-3.2%	0.3%	2.4%	-0.8%	7.9%
COc1ccc(-n2c(=O)c(-c3ccc(Cl)cc3)nc3cncnc32)cc1	-23.0%	8.1%	-9.0%	-7.4%	-3.4%	7.1%[0.457 µM]
c1ccc(-c2nc(N3CCCCCC3)nc(-n3ccnc3)n2)cc1	39.0%	2.7%	-0.5%	3.98µM*	-0.7%	29.9%
COc1ccccc1CNc1ncnc2c1nnn2Cc1ccccc1	-9.8%	-9.4%	-2.0%	?	-3.1%	12.6µM*
Cc1ccc(CNC2=NCCCCC2)n1C	-9.3%	20µM*	-0.8%	1.4%	-3.1%	1.1%
Cc1cc(=O)oc2cc(O)c(CN(C)CC(=O)O)cc12	-0.3%[11.5 µM]	10.2%[11.4 µM]	?	9.4%[11.4 µM]	?	10.2%[11.4 µM]

Compound activity: PubChem BioAssay, National Center for Advancing Translational Sciences (NCATS)
